Laboratory results from PubChem BioAssay (NCI).
Compounds without any hit were thinned out: in the full panel of roughly 83,000, 20% have a hit.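 Compound tested at a single concentration for 48 hours in 96-well plates; a percent growth value below 10 was scored as active.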 A number with no mark means an inactive call. Active and inactive are the calls of the source.

The compounds below were run on HL-60(TB) leukemia (assay: NCI-60 one-dose screen, 48 h (100 = growth as untreated, 0 = no growth, -100 = all killed)). Conditions: 10 µM unless noted.

How did the growth turn out when `CC(C)CCOC(=O)c1ccccc1` was run?
The growth was 101%.

With `O=C(O)CCCc1cnc2c3sccc3nc(SCc3c(Cl)cccc3Cl)n12` as the compound, how does the growth read?
The growth was -26.5% (active).

With `Cc1ccc(Cc2ccc(C)cc2)cc1` as the compound, how does the growth read?
The growth was 95.9%.

With `CN(C)CCS(=O)(=O)Nc1cc(-c2ccc3ncc(C#N)c(Nc4ccc(F)c(Cl)c4)c3c2)cnc1Cl` as the compound, how does the growth read?
The growth was -28.4% (active).

How did the growth turn out when `COc1ccccc1CNCCCN1C(=O)c2ccc3c4c(ccc(c24)C1=O)C(=O)N(CCCNCCCCN)C3=O` was run?
The growth was -42% (active).

With `CNC(=O)c1cc(Oc2ccc3nc(NC(=O)Nc4ccc(N5CCC(N(C)C)CC5)cc4)sc3c2)ccn1` as the compound, how does the growth read?
The growth was 77.1%.

Which growth does the source give for `COc1ccc(-c2nc3sccn3c2/C=C/C(=O)c2c[nH]c3ccccc23)cc1` here?
Its growth is 117%.

For `C=CC(C)C(C)(C)O` (stereo not given), which growth is on record?
Its growth is 97.7%.

Which growth does the source give for `CCOC(=O)C(C(C)=O)c1nc2sc3cc(Cl)c(Cl)cc3n2c(=O)c1C#N` (stereo not given) here?
The growth was 100%.

With `CC(C)CNCC(O)COc1ccc(C(C)(C)c2ccc(OCC(O)CNCC(C)C)cc2)cc1` (stereo not given) as the compound, how does the growth read?
The growth was 26%.

How did the growth turn out when `Fc1ccc(Nc2nc(Nc3ccc(-c4nc5ccccc5[nH]4)cc3)nc(N3CCCC3)n2)cc1` was run?
The growth was 5.97% (active).

For `O=C(Nc1cccc(Cl)c1)Oc1c(Cl)c(Cl)c(Cl)c(Cl)c1Cl`, which growth is on record?
Its growth is 101%.

Which growth does the source give for `COC1=CC(c2ccc[nH]2)=N/C1=C\c1[nH]c(C)c(CC(=O)OCc2ccccc2)c1CCC(=O)OCc1ccccc1` here?
The growth was -31.1% (active).

How did the growth turn out when `CC(O)C(N)=O` (stereo not given) was run?
The growth was 117%.

How did the growth turn out when `O=Cc1ccc(-c2cn3ccnc3c(-c3ccc4ncn(Cc5ccccc5)c4c3)n2)cc1` was run?
The growth was 83.5%.

Which growth does the source give for `CC(C)=CCCC(C)c1ccc(C)c2c1OCN(CC1CCNCC1)C2` (stereo not given) here?
The growth was 13.8%.

How did the growth turn out when `CCN(CC)CCOC(=O)c1ccc(N=Nc2ccc(O)c(OC)c2)cc1` was run?
The growth was 97.5%.

Which growth does the source give for `CC(C)(C)Nc1c(-c2c3ccccc3cc3ccccc23)nc2ccccn12` here?
Its growth is 74.4%.

How did the growth turn out when `COc1cc(/C=C/C(=O)c2cc(OC)c(OC)c(OC)c2)ccc1Oc1nc2c(c(=O)n(C)c(=O)n2C)n1C` was run?
The growth was -13.1% (active).

Which growth does the source give for `CCN1CCN(CCCN(C[C@H]2Cc3ccccc3CN2)[C@H]2CCCc3cccnc32)CC1` here?
Its growth is 62.8%.

`NNC(=O)CNc1ccc2ccccc2c1` was tested. Which growth did it give?
Its growth is 84.8%.

How did the growth turn out when `N=C(N)SCc1cccc2c(CSC(=N)N)cccc12` was run?
Its growth is 93.4%.

For `Nc1c2c(nc3ccc(Cl)cc13)CC(c1ccc(O)cc1)CC2=O` (stereo not given), which growth is on record?
Its growth is 18.9%.

How did the growth turn out when `CC(=O)c1ccc(-n2cc(CN3CCN(c4cc5c(cc4F)c(=O)c(C(=O)O)cn5C4CC4)CC3)nn2)cc1` was run?
The growth was 99%.

How did the growth turn out when `COC(=O)C1=NNC(=S)N(c2cc(C)[nH]n2)C(=O)C1` was run?
Its growth is 100%.

With `C=C(C)[C@@H]1C[C@@H]2Cc3cc(Cl)ccc3N1O2` as the compound, how does the growth read?
The growth was -8.6% (active).

For `Cc1cc(N2CCOCC2)nc(N(CCCNc2ccnc3cc(Cl)ccc23)Cc2ccco2)n1`, which growth is on record?
Its growth is -26.3% (active).

How did the growth turn out when `N#Cc1c(N)nc(Nc2nc3ccccc3[nH]2)nc1-c1ccc(Cl)cc1` was run?
Its growth is 106%.

How did the growth turn out when `COC(=O)C1(C)CCC[C@]2(C)[C@H]3C[C@H]4C(C(C)C)=C[C@]3(CC[C@@H]12)[C@H]1[C@@H]4[C@@H](OCC#CCN2CCOCC2)CC[C@@H]1OCC#CCN1CCOCC1` (stereo not given in full) was run?
The growth was 88.7%.

For `COc1c(C2CC(=O)Nc3c2cnn3Cc2ccco2)cc2c(c1OC)OCO2` (stereo not given), which growth is on record?
Its growth is -25.8% (active).

How did the growth turn out when `CC(=O)c1cc2ccccc2o1` was run?
Its growth is 102%.

`CCOC(=O)C1=C(N)Oc2c(sc3c(C)cccc23)C1c1ccc(F)cc1` (stereo not given) was tested. Which growth did it give?
Its growth is -39.3% (active).

How did the growth turn out when `O=C(Nc1ccc(C(=O)Nc2ccc(C3=NCCCN3)cc2)cc1)Nc1ccc(C2=NCCCN2)cc1` was run?
Its growth is 44.2%.

With `CCOC(=O)c1sc(NC(=O)CN2CCC(Cc3ccccc3)CC2)nc1C` as the compound, how does the growth read?
The growth was 92%.

`N#Cc1nnn(-c2ccc(S(N)(=O)=O)cc2)c1NC(=O)CCl` was tested. Which growth did it give?
Its growth is 77.5%.

Which growth does the source give for `Cc1cc(-c2ccccc2)cc(SC#N)[n+]1[O-]` here?
Its growth is 7.14% (active).

With `Clc1ccc(-c2nnc(Cn3ccnc3)o2)cc1` as the compound, how does the growth read?
The growth was 93.8%.

`C[N+](C)(C)CCOC(OCC[N+](C)(C)C)(c1ccccc1)c1ccccc1` was tested. Which growth did it give?
Its growth is 110%.

Which growth does the source give for `COc1ccc(Cc2cnc(NC(=O)c3sc4ccccc4c3Cl)s2)cc1` here?
Its growth is -50.3% (active).

How did the growth turn out when `C=C1C(=O)O[C@H]2[C@H]1CC/C(COC(=O)/C=C/c1cccnc1)=C\CC[C@@]1(C)O[C@@H]21` was run?
Its growth is -28% (active).
